This is an account of results in PubChem BioAssay (NCI).

Experiment [1] is described as follows: NCI Yeast Anticancer Drug Screen. Data for the rad50 strain (AID 155).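 Further: 0% = growth of vehicle-only cultures of the same strain.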 Particulars: S. cerevisiae rad50 strain growth inhibition; at 50.0 µM; hits give high values. The procedure, abridged:
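Relative growth inhibition (compound vs vehicle) was measured in yeast with a defined repair-gene alteration.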

Experiment [2] is described as follows: NCI Yeast Anticancer Drug Screen. Data for the mec2-1 strain (AID 157). The settings on record: S. cerevisiae mec2-1 strain, at 50.0 µM, hits give high values. The procedure, abridged: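 Growth inhibition is read against vehicle-treated controls after compound exposure of the mec2-1 yeast strain, which is defective in DNA damage repair or cell cycle control.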

The nature of experiment [3]: NCI Yeast Anticancer Drug Screen. Data for the sgs1 mgt1 strain (AID 161).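 Further: 0% = growth of cultures given vehicle only.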 The settings on record: S. cerevisiae sgs1 mgt1 strain, at 50.0 µM, hits give high values. The procedure, abridged:
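Compounds are added to genetically altered yeast, and growth is compared with cultures given vehicle alone to give percent inhibition.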

Experiment [4] is described as follows: NCI Yeast Anticancer Drug Screen. Data for the bub3 strain (AID 167). The settings on record: S. cerevisiae bub3 mutant strain, at 50.0 µM, hits give high values. A digest of the protocol:
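Screening used yeast with an engineered genetic alteration affecting cell cycle control. Compound-exposed cultures were compared with vehicle cultures, and reduced growth was taken as inhibition.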

Experiment [5] in a line: NCI Yeast Anticancer Drug Screen. Data for the mlh1 rad18 strain (AID 175). The settings on record: S. cerevisiae mlh1 rad18 strain growth inhibition; at 50.0 µM; hits give high values. The procedure, abridged:
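Cells of a genetically altered yeast strain, deficient in DNA damage repair, were treated with compound. Their growth was then compared with that of vehicle-treated cultures to give inhibition.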

Experiment [6] in a line: NCI Yeast Anticancer Drug Screen. Data for the cln2 rad14 strain (AID 165).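 Further: 0% = growth equal to vehicle treated cultures.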 Particulars: S. cerevisiae cln2 rad14 strain, at 50.0 µM, hits give high values. A digest of the protocol:
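Growth inhibition, relative to vehicle-treated controls, is the read-out. The test organism is a yeast strain with defined genetic alterations, cln2 rad14.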

This is part of a sample that, as a whole, favours compounds with a hit. Of some 79,000 tested, about 15% had one in any assay. A number with no mark means an inactive call. Active and inactive are the calls of the source. No stated cut-off is given here; in the data, active means growth inhibition above about 70%; inactive means the rest.

Turning to `CC(C)(S(=O)(=O)Oc1ccccc1)S(=O)(=O)Oc1ccccc1`, the growth inhibition was 1.6% in experiment [1]; 9.95% in experiment [2]; -15.4% in experiment [3]; 49.8% in experiment [4]; 16.6% in experiment [5].
On the same counts, the results for `Cn1c(=O)c2ccccc2c2cc([N+](=O)[O-])ccc21` are -11.8%, -5.05%, -18.5%, 12.7% and -4.2%.
Take `CCOC(=O)CN=NNc1ccc([N+](=O)[O-])cc1`: the growth inhibition was 10.3% in experiment [1]; 8.85% in experiment [2]; -3.5% in experiment [3]; 21.1% in experiment [4]; 7.7% in experiment [5].
As for `CCOC(=O)c1nc2ccc(C(F)(F)F)cc2nc1NCc1ccc(F)cc1`, the growth inhibition in experiment [1] is -13.9%; in experiment [2] it was 7.6%; in experiment [3], 20.7%; in experiment [4], 12.9%; in experiment [5] it was -48.2%.
Taken in the same sequence, the figures for `O=[N+]([O-])c1ccc(O)c(C=NCCCN=Cc2cc([N+](=O)[O-])ccc2O)c1` were 0.7%, 7.95%, -5%, 9% and -11.3%.
In the case of `CCOC(=O)C(=CNC(=S)Nc1cc(C)ccc1C)C(=O)OCC`, the growth inhibition is -12.8% in experiment [1]; -38.5% in experiment [2]; -14.1% in experiment [3]; -16.7% in experiment [4]; -1.85% in experiment [5].
`Cc1ccc(S(=O)(=O)N(CCOc2c3occc3cc3ccc(=O)oc23)CCN(CCN(CCOc2c3occc3cc3ccc(=O)oc23)S(=O)(=O)c2ccc(C)cc2)S(=O)(=O)c2ccc(C)cc2)cc1`: the growth inhibition in experiment [1] was -10.2%; in experiment [2], -11.7%; in experiment [3], -14.4%; in experiment [4] it was -21.1%; in experiment [5], -6.8%.
Turning to `CN1c2ccccc2Nc2cc(C#N)ccc21`, the growth inhibition was -0.7% in experiment [1]; -8.3% in experiment [2]; 14.8% in experiment [3]; 19.2% in experiment [4]; 5.7% in experiment [5].
On the same counts, the results for `Cc1nc2n(c1C(N)=O)CCS2` are 5.15%, -5.65%, -5%, -10.7% and -10.7%.
On the same counts, the results for `CC1=CC(C)(C)N=C2SC(=O)c3nc4ccccc4c(=O)n3N12` are 10.7%, 2.35%, 13.8%, 15.1% and 16.6%.
Take `COc1cccc(/C=N\N=C\c2cccc(OC)c2O)c1O`: the growth inhibition was 2.65% in experiment [1]; 2.7% in experiment [2]; -11.4% in experiment [3]; 26.6% in experiment [4]; 33.9% in experiment [5].
On the same counts, the results for `CC(C)(C[NH-])C[NH-].[Cl][Pt+2][Cl]` are -22.3%, 13.3%, 20.2%, 16.6% and 87.7% (active).
Regarding `CCOC(=O)C[C@](C)(O)C1CCCN1` (some centres undefined), the growth inhibition in experiment [1] is 26.5%; in experiment [2], 11.8%; in experiment [3], 5.95%; in experiment [4], -3%; in experiment [5] it was 8.75%.
Taken in the same sequence, the figures for `COc1ccc(C23CCCC(=O)C2C2C(=O)CCCC23c2ccc(OC)cc2)cc1` (centres undefined) were 47.4%, -0.85%, 4.4%, 5.25% and 13.1%.
Take `CC(C)CCc1ccccc1O`: the growth inhibition was -14.7% in experiment [1]; -21.1% in experiment [2]; -28.6% in experiment [3]; 0.1% in experiment [4]; -14.5% in experiment [5].
For the compound `CCOc1cc2c(cc1C/C=C/c1ccc(OC)cc1)OCO2`, the growth inhibition in experiment [1] is 26.4%; in experiment [2] it was 12.6%; in experiment [3] it was 37.4%; in experiment [4] it was 41.8%; in experiment [5] it was 5.05%.
With `O=C1Cc2nc3ccccc3nc2CC(=O)c2ccccc21`, the growth inhibition in experiment [1] was 4.9%; in experiment [2], 10.9%; in experiment [3], 9.35%; in experiment [4] it was -12.1%; in experiment [5], 13.3%.
In the case of `Cc1cccc(C)c1C`, the growth inhibition in experiment [1] was 4.8%; in experiment [2] it was -5%; in experiment [3], 9.85%; in experiment [4], -0.65%; in experiment [5], -15.1%.
Take `CCOC(=O)C(=O)c1c(C)[nH]c(C)c1C(=O)OCC`: the growth inhibition in experiment [1] was -2.15%; in experiment [2] it was -4.8%; in experiment [3], 17.1%; in experiment [4], 7.3%.
As for `COc1ccc(CCc2ccc(Cl)cc2)cc1`, the growth inhibition in experiment [1] was 6.35%; in experiment [2], 6.3%; in experiment [3], -5.9%; in experiment [4] it was -17.6%; in experiment [5], -4.5%.
Taken in the same sequence, the figures for `Clc1cccc(-c2sc(-c3ccsc3)cc2Cc2ccsc2)c1` were -21.2%, -20.1%, -22.1%, -24.1% and 2.1%.
As to `CCC(=O)C12CCCC1=NC(=N)N=C2C1=NC(=N)N=C2CCCC21C(=O)CC` (centres undefined), the growth inhibition was -10.3% in experiment [1]; 12.4% in experiment [2]; -14.2% in experiment [3]; -1.7% in experiment [4]; 5.2% in experiment [5].
Take `Cc1ccc(O)c(C(=O)C[n+]2ccccc2)c1`: the growth inhibition is -12.8% in experiment [1]; -9.65% in experiment [2]; -1.25% in experiment [3]; 0.1% in experiment [4]; -0.55% in experiment [5].
In the case of `CC(=O)N(C(C)=O)n1c(Cc2ccc(Cl)cc2)n[nH]c1=O`, the growth inhibition is 32.1% in experiment [1]; -53.7% in experiment [2]; -26.3% in experiment [3]; -30.9% in experiment [4]; -65% in experiment [5].
Taken in the same sequence, the figures for `CC(SCc1ccccc1)C(NC(=O)c1ccccc1)C(=O)O` (centres undefined) were 4.95%, 9.9%, -8.3%, 10.1% and 7.55%.
On to `CC(=O)O[C@H]1CC[C@@]2(C)[C@@H](CC[C@@H]3[C@@H]2CC(=O)[C@@]2(C)[C@H]3C[C@@H]3CC(C)=CC(=O)[C@@H]32)C1`, for which the growth inhibition was 48.2% in experiment [1]; -7.55% in experiment [2]; 28.6% in experiment [3]; -34.9% in experiment [4]; 28% in experiment [5].
As to `S=C(Cc1ccc2ccccc2c1)N1CCOCC1`, the growth inhibition in experiment [1] was 29.4%; in experiment [2], 1.95%; in experiment [3], -2.1%; in experiment [4] it was 30.4%; in experiment [5], 12.9%.
As to `C[Si](C)(C)Oc1cc(N=NNC2=CC(=O)c3ccccc3C2=O)c(O)c2ccccc12`, the growth inhibition in experiment [1] is -0.1%; in experiment [2], 2.2%; in experiment [3] it was -11.8%; in experiment [4] it was 7.6%; in experiment [5] it was 5.15%.
For the compound `CN(C)Cc1c(-c2ccc(Br)cc2)oc(-c2ccc(Br)cc2)c1Br`, the growth inhibition in experiment [1] is -31.1%; in experiment [2], -8.7%; in experiment [3], -13.9%; in experiment [4], 4.5%; in experiment [5], 7.2%.
In the case of `CC(=O)OCC1OC(n2cc(CBr)nn2)C(OC(C)=O)C(OC(C)=O)C1OC(C)=O` (centres undefined), the growth inhibition in experiment [1] is 0.3%; in experiment [2], 4.9%; in experiment [3], -24.1%; in experiment [4], 1.7%; in experiment [5] it was -19.9%.
Regarding `CCCCOc1c(Cl)cc(Cl)cc1-c1ccccc1`, the growth inhibition in experiment [1] was 14.7%; in experiment [2] it was 9.6%; in experiment [3] it was 2.55%; in experiment [6] it was -18.2%; in experiment [5], 2.25%.
On to `C=CCCCCCCCCO`, for which the growth inhibition in experiment [1] is -12.1%; in experiment [2], -3.6%; in experiment [3], 8.3%; in experiment [4], -10%; in experiment [5], -8.6%.
For the compound `COC1N(C2C=CC(CO)O2)C(=O)NC(=O)C1(C)Br` (centres undefined), the growth inhibition is -4.8% in experiment [1]; -18.1% in experiment [2]; 2.8% in experiment [3]; -17.8% in experiment [4]; 15.8% in experiment [5].
On the same counts, the results for `Cc1cccc(C)c1NC(=O)N1CCN(C)CC1` are 1.9%, 14.3%, -3.3%, -9.45% and -18.6%.
With `Cc1ccc(Cc2cc(=O)[nH]c(=S)[nH]2)cc1`, the growth inhibition was -1.05% in experiment [1]; 4.05% in experiment [2]; -6.15% in experiment [3]; -11.6% in experiment [4]; -3.35% in experiment [5].
For the compound `CC(C)CSCC1OC(n2cnc3c(N)nccc32)C(O)C1O` (centres undefined), the growth inhibition in experiment [1] was -6.15%; in experiment [2], -13.8%; in experiment [3] it was -7.85%; in experiment [4] it was -12.7%; in experiment [5], -20.4%.
On the same counts, the results for `O=NN(CCCl)C(=O)NC1CCC(C(=O)O)CC1` (centres undefined) are 29.6%, -2.05%, -6.65%, -0.75% and 2.4%.
As for `CC(C)COC(=N)c1ccccc1C1(O)CCCCC1`, the growth inhibition is -19.9% in experiment [1]; -10.1% in experiment [2]; -9.5% in experiment [3]; 0.6% in experiment [4]; -17.6% in experiment [5].
On the same counts, the results for `O=C1OC(Nc2ccccc2)C(Cl)=C1Cl` (centres undefined) are 38.1%, 13.8%, 22.5%, 6.2% and -0.15%.
